Compound activity as filed in PubChem.
Hits are enriched below; roughly 2.8% of the tested compounds scored in any of these assays.
Shn3 inh set2: Schnurri-3 reporter inhibition in Clone20 osteoblasts; Clone20 osteoblast Shn3 3'UTR firefly luciferase, 24 h; inhibition, % at 12.5 µM; hit rate 0.52% among 360,000; AID 588674;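 active = mean inhibition of at least 75% with every replicate also reaching 75%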;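 also: 0% = median of neutral control wells and 100% = pilot-screen positive control compound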
PAX8 inh HTS: lowers PAX8-driven luciferase in RMG-I cells. hit rate 1.2% among 360,000. RMG-I TPO-luciferase reporter, SteadyGlo, 24 h. inhibition, % at 12.6 µM. AID 652154;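 active = mean replicate inhibition at least 60% with every replicate also reaching 60%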;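 also: luciferase light reporting Pax8 driven TPO promoter activity; plate controls were median of neutral control wells for no effect and mitoxantrone controls for full effect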
TRPM1 prom inh: reduces MITF-dependent TRPM1 promoter luciferase signal; SK-MEL-5 TRPM1 promoter luciferase, 24 h; inhibition, % at 12.5 µM; hit rate 0.83% among 330,000; AID 488899;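 active = mean inhibition across replicates of 60% or more, whatever share of single replicates reaches that level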
HIF-2a block: inhibitors of HIF-2a | hit rate 0.72% among 360,000 | inhibition, % at 18.8 µM | AID 624352 | 786-0 RCC cells HIF-2a reporter, luciferase luminescence, overnight;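 active = inhibition of the luminescence signal of 40% or more relative to plate controls, in a single-dose primary screen at 18.75 µM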
EBV LMP1 NFkB: reduces LMP1-driven NF-kappaB luciferase signal; LMP1-induced NF-kappaB luciferase reporter cells, luminescence; inhibition, % at 12.5 µM; hit rate 0.69% among 350,000; in the data active = inhibition above about 41%;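 also: 0% = neutral control wells and 100% = reference inhibitor control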
Peg3 promoter: Peg3 promoter activity inhibition | AID 588405 | inhibition, % at 20 µM | hit rate 1.7% among 360,000 | HeLa PEG-Prom luciferase reporter, luminescence, overnight;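 active = inhibition of at least 50% at 20 µM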
The depositor's hits bear a star.

Screening Cc1noc(C)c1S(=O)(=O)Nc1ccc2c(c1)C(=O)N([C@@H](C)CO)C[C@H](C)[C@@H](CN(C)C(=O)Nc1ccc(C(F)(F)F)cc1)OCCCC[C@@H](C)O2 returned PAX8 inh HTS 65.4*.
`COc1cc(OC)c2ccc(=O)oc2c1C(CCN1CCCC1)c1ccc2c(c1)OCO2` (centres undefined) gave Shn3 inh set2 19.9, PAX8 inh HTS 1.0, TRPM1 prom inh -12.4, HIF-2a block 7.0, EBV LMP1 NFkB 0.9 and Peg3 promoter -7.8.
`Oc1c(CN2CCOCC2)cc(COCc2ccccc2)c2cccnc12` gave Shn3 inh set2 89.6*, PAX8 inh HTS 65.9*, TRPM1 prom inh 84.6*, HIF-2a block 17.3, EBV LMP1 NFkB 76.0* and Peg3 promoter 49.5.
COC(=O)c1cc2c(n1S(=O)(=O)c1ccc(C)cc1)C(=O)C(=O)c1[nH]cc(C(=O)OCc3ccccc3)c1-2 was read as Shn3 inh set2 91.9*, TRPM1 prom inh 107.5*, HIF-2a block 33.0, EBV LMP1 NFkB 88.4* and Peg3 promoter 88.8*.
Screening Cc1ccn2cc(-c3ccc(O)c(O)c3)nc2c1 returned Shn3 inh set2 86.5*, PAX8 inh HTS 30.8, TRPM1 prom inh 7.7, HIF-2a block -106.9, EBV LMP1 NFkB 12.7 and Peg3 promoter -119.2.
`O=C(CCN1CCC(c2ccccc2)C1)c1ccc2c(c1)OCCO2` (centres undefined) gave Shn3 inh set2 10.9, PAX8 inh HTS 76.3*, TRPM1 prom inh 7.1, HIF-2a block -5.2, EBV LMP1 NFkB 82.1* and Peg3 promoter 17.6.
CC(C)N1CCC2(CC1)N=C(c1ccc3c(c1)OCO3)CC(c1cc(Cl)ccc1O)N2 (centres undefined) was read as Shn3 inh set2 -17.2, TRPM1 prom inh -12.4, HIF-2a block -127.5, EBV LMP1 NFkB 6.1 and Peg3 promoter 100.7*.
`CC(C)c1ccc(/C=C/C(=O)N2CCc3ccccc3C2)cc1` gave Shn3 inh set2 5.9, PAX8 inh HTS 67.1*, TRPM1 prom inh 0.1, HIF-2a block -136.4, EBV LMP1 NFkB -3.1 and Peg3 promoter -123.9.
For COC(=O)[C@@]1(Cc2ccccc2)N=C(c2ccc(OCCCO)cc2)O[C@H]1c1ccccc1CN=[N+]=[N-] the results were PAX8 inh HTS 96.3*.
Screening COc1ccccc1OCC(O)Cn1c(=N)n(Cc2ccccc2)c2ccccc21 (centres undefined) returned Shn3 inh set2 87.3*, TRPM1 prom inh 19.9, HIF-2a block 14.9, EBV LMP1 NFkB -4.0 and Peg3 promoter 32.5.
For Cc1ccc(N(CC(O)Cn2c3ccccc3c3ccccc32)S(C)(=O)=O)cc1 (centres undefined) the results were Shn3 inh set2 -20.0, TRPM1 prom inh 11.7, HIF-2a block -26.1, EBV LMP1 NFkB -8.4 and Peg3 promoter 12.0.
`Cc1ccc2c(c1)S/C(=C\c1cccc[n+]1C)N2CCO` gave Shn3 inh set2 -16.5, PAX8 inh HTS 21.5, TRPM1 prom inh 9.0, HIF-2a block -0.2, EBV LMP1 NFkB 1.7 and Peg3 promoter 2.1.
Screening CCCCOc1ccc(NC(=O)C(=O)NCCCn2ccnc2)cc1 returned Shn3 inh set2 7.4, PAX8 inh HTS 84.6*, TRPM1 prom inh 4.5, HIF-2a block 21.3, EBV LMP1 NFkB 6.5 and Peg3 promoter 31.4.
`C[C@@H]1CN([C@@H](C)CO)C(=O)Cc2cc(NC(=O)Nc3ccc(C(F)(F)F)cc3)ccc2O[C@H]1CN(C)S(=O)(=O)c1ccc(F)cc1` gave PAX8 inh HTS 94.3*.
N#C[C@H]1[C@H](c2ccccc2-c2cccc(F)c2)[C@@H](CO)N1C(=O)C1CCCCC1 was read as PAX8 inh HTS 29.2.
Screening O=C1CN(S(=O)(=O)Cc2ccccc2)C[C@H]2[C@H](c3ccc(C#CCC4CCCC4)cc3)[C@@H](CO)N12 returned PAX8 inh HTS 41.4.
`CC(C)(C)S(=O)N1Cc2cc(C(=O)NCC(F)(F)F)nc(-c3cccc(-c4cccc(F)c4)c3)c2[C@@H]1CCO` (some centres undefined) gave Shn3 inh set2 25.2, PAX8 inh HTS 70.1*, HIF-2a block 14.5 and Peg3 promoter 69.3*.
Screening CCN1C(=O)[C@H]2[C@@H](c3ccc(-c4ccc(F)cc4)c(OC)c3)N3CCC[C@@]3(C(=O)OC)[C@H]2C1=O returned Shn3 inh set2 15.4, PAX8 inh HTS -7.2, TRPM1 prom inh -11.6, HIF-2a block -64.3, EBV LMP1 NFkB -3.4 and Peg3 promoter -19.8.
O=[N+]([O-])c1cccc2nc3ccccc3c(NCCCn3ccnc3[N+](=O)[O-])c12 was read as Shn3 inh set2 -3.9, PAX8 inh HTS -6.5, TRPM1 prom inh 81.8*, HIF-2a block -8.8, EBV LMP1 NFkB 2.9 and Peg3 promoter 99.1*.
For C[C@H]1CN([C@@H](C)CO)C(=O)c2cc(NC(=O)C3CCCCC3)ccc2O[C@@H]1CN(C)C(=O)Nc1ccc2c(c1)OCO2 the results were PAX8 inh HTS -38.0.
CCN1CCN(c2ccc(S(=O)(=O)N3CCCCC3)cc2NC(=O)c2ccc([N+](=O)[O-])o2)CC1 was read as Shn3 inh set2 -51.5, PAX8 inh HTS 56.4, TRPM1 prom inh 94.8*, HIF-2a block 8.2, EBV LMP1 NFkB -19.9 and Peg3 promoter 24.5.
`C[C@@H]1CN([C@H](C)CO)C(=O)Cc2cc(NC(=O)Nc3ccc(C(F)(F)F)cc3)ccc2O[C@@H]1CN(C)C(=O)Nc1ccc(C(F)(F)F)cc1` gave PAX8 inh HTS -0.9.
Screening Cc1ccc(C(=O)N2C(=S)C(c3ccc(F)cc3)=NC23CCN(C)CC3)cc1 returned Shn3 inh set2 75.1, PAX8 inh HTS -23.9, TRPM1 prom inh 51.1, HIF-2a block 14.4, EBV LMP1 NFkB 17.6 and Peg3 promoter 90.0*.
`C[C@H](CO)N1C[C@H](C)[C@H](CN(C)C(=O)Nc2ccccc2)Oc2ncc(C#CC3CCCCC3)cc2C1=O` gave PAX8 inh HTS 9.2.
COc1ccc(S(=O)(=O)N(C)C[C@H]2Oc3cc(C#CC4CCCC4)ccc3S(=O)(=O)N([C@@H](C)CO)C[C@H]2C)cc1 was read as PAX8 inh HTS -2.3.
CCOC(=O)C(Cc1ccccc1)C(=O)NCc1ccccc1 (centres undefined) was read as Shn3 inh set2 -1.4, PAX8 inh HTS 18.5, TRPM1 prom inh -3.8, HIF-2a block 12.8, EBV LMP1 NFkB 8.0 and Peg3 promoter 4.3.
COc1cccc(S(=O)(=O)Nc2ccc3c(c2)OC[C@H](C)N(C(=O)Cc2cccnc2)C[C@@H](C)[C@@H](OC)CN(C)C3=O)c1 was read as PAX8 inh HTS -4.7.
Screening CC(C)c1ccc(Nc2c([N+](=O)[O-])c(=O)n(C)c3ccccc23)cc1 returned PAX8 inh HTS 6.3, TRPM1 prom inh 3.5, HIF-2a block 27.6, EBV LMP1 NFkB -10.0 and Peg3 promoter 8.4.
For CN1c2ccc(-c3ccc(F)cc3)cc2[C@H]2[C@H](CCN2C(=O)Cc2cccnc2)[C@@H]1CO the results were PAX8 inh HTS -18.5.
